“And” between values parts separate entries of the source, which are not always exact repeats. Equal entries are not always repeated. Inconclusive results are not listed. Entries that show only a call come without a potency. A structure can be active in one record and inactive in another. The source made the active and inactive calls. Unless noted, calls follow the shape of the dose curve; as a rule, active = well fitted curve in the direction sought with a large enough effect in the repeat runs; inconclusive = weak or mixed curves; inactive = no such curve, though single readings can be large; an effect the other way counts as inactive or inconclusive.
How the values were obtained:
[1] = qHTS assay to identify small molecule agonists of the estrogen receptor alpha (ER-alpha) signaling pathway in the presence of an antagonist - cell viability counter screen (AID 1259386);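 also: cells exposed to compounds for 22 h at 37 °C before the viability read; nearly all actives have a fitted effect of over 30% in size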; also: potency is read from the fitted curve at half-maximal effect
Procedure, shortened: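 Using estrogen-depleted VM7Luc4E2 cells, the 15-concentration compound series was applied together with 10.0nM ICI-182,780 and incubated 22hr at 37C/5% CO2. Cell viability was then scored by CellTiter-Fluor.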

[2] = biological target: Progesterone receptor (Homo sapiens) (UniProt P06401); assay: qHTS assay to identify small molecule agonists of the progesterone receptor (PR) signaling pathway (AID 1346784; calls by dose curve; also: nearly all actives have a fitted effect of over 30% in size)
Procedure, shortened: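 PR-UAS-bla HEK 293T cells carrying a UAS-driven beta-lactamase reporter were seeded in medium with 2% charcoal-stripped FBS, preincubated 6 hr at 37C, then exposed to compounds in DMSO for 16 hr; agonism was read by LiveBLAzer B/G FRET fluorescence.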

[3] = biological target: Progesterone receptor (Homo sapiens) (UniProt P06401); assay: qHTS assay to identify small molecule antagonists of the progesterone receptor (PR) signaling pathway (AID 1346795; active = well fitted inhibition curve with a large enough effect in the signal ratio in the repeat runs, not every such curve was filed as active; the % refers to the signal ratio; also: potency is read from the fitted curve at half-maximal effect)
Procedure, shortened: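 PR-UAS-bla HEK293T cells carrying a UAS-driven beta-lactamase reporter were plated in medium with 2% charcoal-stripped FBS and rested 6 hr at 37C. Compounds were added with 1 nM R5020 (final) for 16 hr, then FRET substrate loaded 2 hr at room temperature.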

[4] = qHTS assay to identify small molecule antagonists of the progesterone receptor (PR) signaling pathway - cell viability counter screen (AID 1346798); also: series mostly up to about 92 µM; nearly all actives have a fitted effect of over 50% in size
Procedure, shortened: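 PR-UAS-bla HEK293T cells in medium with 2% charcoal-stripped FBS were treated with compounds plus R5020 for 16 hr at 37C. Cell viability was then read by CellTiter-Glo luminescence after 30 min at room temperature in the same wells.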

[5] = qHTS assay to identify small molecule agonists of the progesterone receptor (PR) signaling pathway - cell viability counter screen (AID 1346799; calls by dose curve; also: nearly all actives have a fitted effect of over 45% in size)
Procedure, shortened: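 PR-UAS-bla HEK293T cells, 3,000 per well in medium with 2% charcoal-stripped FBS, were preincubated 6 hr at 37C, then exposed to compounds for 16 hr; viability was read as CellTiter-Glo luminescence after 30 min at room temperature.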

[6] = qHTS assay to identify small molecule antagonists of the TGF-beta/Smad signaling pathway - cell viability counter screen (AID 1346824); also: nearly all actives have a fitted effect of over 50% in size
Procedure, shortened: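 SBE-bla HEK 293T cells, incubated overnight, then compound plus 0.25 ng/mL TGF-beta1 (stock added) for 5 hr at 37 C. Viability was read in the same wells by CellTiter-Glo luminescence after 30 min at room temperature.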

[7] = qHTS assay to identify small molecule agonists of the TGF-beta/Smad signaling pathway - cell viability counter screen (AID 1346829); also: top concentration of the series differs between compounds; nearly all actives have a fitted effect of over 45% in size
Procedure, shortened: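 Here the cytotoxicity of library compounds is measured in SBE-bla HEK 293T cells treated for 5 hr, using CellTiter-Glo added to wells already read for the beta-lactamase reporter.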

[8] = qHTS assay to identify small molecule agonists of the TGF-beta/Smad signaling pathway (AID 1346859; active = well fitted activation curve with a large enough effect in the signal ratio in the repeat runs, not every such curve was filed as active; the % refers to the signal ratio; also: series mostly up to about 77 µM)
Procedure, shortened: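 HEK 293T cells stably carrying a beta-lactamase reporter driven by the Smad binding element were seeded overnight, exposed to DMSO-dissolved compounds for 5 hr at 37 C, 5% CO2, then loaded with FRET substrate for 2 hr at room temperature.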

[9] = Human pregnane X receptor (PXR) small molecule agonists, qHTS cell viability counter screen (AID 1346977); also: nearly all actives have a fitted effect of over 50% in size; also: potency is read from the fitted curve at half-maximal effect
Procedure, shortened: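 PXR-Luc HepG2 cells in medium with 5% charcoal-stripped FBS were pre-incubated 5hr, then exposed to compounds for 24hr at 37C. Viability was read in the same wells by CellTiter-Fluor fluorescence, reagent added after 23hr with a 1hr incubation.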

[10] = Caspase-3/7 induction in HepG2 cells by small molecules, qHTS assay (AID 1346978); also: nearly all actives have a fitted effect of over 15% in size
Procedure, shortened: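 Wild-type HepG2 cells, 2,000/well, settled 5 hr at 37 C and 5% CO2, then compound-treated for 17 hr; caspase-3/7 activity read by luminescent Caspase-Glo 3/7 after 30 min at room temperature.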

[11] = Caspase-3/7 induction in CHO-K1 cells by small molecules, qHTS cell viability counter screen (AID 1346979); also: nearly all actives have a fitted effect of over 35% in size; also: potency is read from the fitted curve at half-maximal effect
Procedure, shortened: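 Wild-type CHO-K1 cells were seeded at 1,500 per well, rested 5hr at 37 C, then exposed to compounds in DMSO. After 16hr, CellTiter-Fluor reagent was added and fluorescence read 1hr later as the viability measure.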

[12] = Caspase-3/7 induction in HepG2 cells by small molecules, qHTS cell viability counter screen (AID 1346981); also: nearly all actives have a fitted effect of over 30% in size; also: potency is read from the fitted curve at half-maximal effect
Procedure, shortened: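 After a 5-hr attachment period at 37 C and 5% CO2, wild-type HepG2 cells received compounds in DMSO. Sixteen hours later CellTiter-Fluor was dispensed and the fluorescent signal quantified after a further hour.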

[13] = biological target: Cytochrome P450 2D6 (Homo sapiens) (UniProt P10635); assay: Cytochrome P450 Family 2 Subfamily D Member 6 (CYP2D6) small molecule antagonists: luciferase reporter qHTS assay (AID 1671196); also: nearly all actives have a fitted effect of over 50% in size; also: potency is read from the fitted curve at half-maximal effect
Procedure, shortened: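 Room-temperature luminescent CYP2D6 activity assay: compound preincubated 10 min with enzyme–substrate mix, NADPH-initiated reaction 1 h, detection reagent 20 min before reading.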

[14] = biological target: Thyrotropin-releasing hormone receptor (Homo sapiens) (UniProt P34981); assay: qHTS assay to identify small molecule antagonists of the thyrotropin-releasing hormone receptor (TRHR) signaling pathway (AID 1346877; active = well fitted inhibition curve with a large enough effect in the repeat runs, not every such curve was filed as active; also: series mostly up to about 51 µM)
Procedure, shortened: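 Calcium signal in dye-loaded TRHR/HEK293 cells; compounds added 5 min before TRH (1 nM final); fluorescence monitored 3 min at 1 s steps.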

[15] = biological target: Thyrotropin-releasing hormone receptor (Homo sapiens) (UniProt P34981); assay: qHTS assay to identify small molecule agonists of the thyrotropin-releasing hormone receptor (TRHR) signaling pathway (AID 1346891; calls by dose curve; also: series mostly up to about 58 µM)
Procedure, shortened: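 TRHR-expressing HEK293 cells were plated 18 h at 37 °C/5% CO2, loaded with calcium dye 2 h at 37 °C, then given compound in DMSO; fluorescence was read kinetically for 3 min at 1 s intervals.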

[16] = Caspase-3/7 induction in CHO-K1 cells by small molecules, qHTS assay (AID 1346980); also: nearly all actives have a fitted effect of over 15% in size
Procedure, shortened: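 Wild-type CHO-K1 cells exposed to compounds for 17hr at 37 C, 5% CO2. Caspase-3/7 activity then measured by Caspase-Glo 3/7 luminescence after 30min at room temperature.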

[17] = biological target: Nuclear receptor subfamily 1 group I member 2 (Homo sapiens) (UniProt O75469); assay: Human pregnane X receptor (PXR) small molecule agonists, qHTS assay (AID 1346982); also: nearly all actives have a fitted effect of over 35% in size; also: potency is read from the fitted curve at half-maximal effect
Procedure, shortened: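 Tox21 qHTS; PXR-Luc HepG2; compounds pinned from DMSO; 24 hr, 37 C; ONE-Glo luciferase detection, 30 min room temperature.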

[18] = biological target: Nuclear receptor subfamily 1 group I member 2 (Rattus norvegicus) (UniProt Q9R1A7); assay: Rat pregnane X receptor (rPXR) activation by small molecules, qHTS assay (AID 1346983); details: rPXR luciferase reporter cells, One-Glo luminescence, 24 h; stronger effect = higher value; also: nearly all actives have a fitted effect of over 20% in size
Procedure, shortened: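 Cell-based rPXR activation assay: rPXR cells, 2,000 per well, rested 5hr at 37 C, then exposed to compounds in DMSO for 24 hr at 37 C. Luciferase activity read by One-Glo luminescence after 30 min at room temperature.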

[19] = biological target: Nuclear receptor subfamily 1 group I member 2 (Homo sapiens) (UniProt O75469); assay: Human pregnane X receptor (PXR) activation by small molecules, qHTS assay (AID 1346985); also: nearly all actives have a fitted effect of over 40% in size
Procedure, shortened: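 DPX-2 cells (HepG2 co-transfected with a PXR response element and a CYP3A4-promoter luciferase construct) were seeded at 2,000 per well, rested 5 hr at 37C, then exposed to DMSO-dissolved compounds for 24 hr. Activation was read as luciferase luminescence.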

[20] = biological target: Cytochrome P450 2C19 (Homo sapiens) (UniProt P33261); assay: Cytochrome P450 Family 2 Subfamily C Member 19 (CYP2C19) small molecule antagonists: luciferase reporter qHTS assay (AID 1671197); also: nearly all actives have a fitted effect of over 65% in size; also: potency is read from the fitted curve at half-maximal effect
Procedure, shortened: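 Light output is proportional to CYP2C19 activity: proluciferin substrate is converted to luciferin, then detected by a luciferin detection reagent that also stops the 1 h, 37C NADPH-driven reaction. Ketoconazole serves as positive control.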

Chain of Cytochrome P450 2D6 (Homo sapiens) (P10635 whole entry, looked up): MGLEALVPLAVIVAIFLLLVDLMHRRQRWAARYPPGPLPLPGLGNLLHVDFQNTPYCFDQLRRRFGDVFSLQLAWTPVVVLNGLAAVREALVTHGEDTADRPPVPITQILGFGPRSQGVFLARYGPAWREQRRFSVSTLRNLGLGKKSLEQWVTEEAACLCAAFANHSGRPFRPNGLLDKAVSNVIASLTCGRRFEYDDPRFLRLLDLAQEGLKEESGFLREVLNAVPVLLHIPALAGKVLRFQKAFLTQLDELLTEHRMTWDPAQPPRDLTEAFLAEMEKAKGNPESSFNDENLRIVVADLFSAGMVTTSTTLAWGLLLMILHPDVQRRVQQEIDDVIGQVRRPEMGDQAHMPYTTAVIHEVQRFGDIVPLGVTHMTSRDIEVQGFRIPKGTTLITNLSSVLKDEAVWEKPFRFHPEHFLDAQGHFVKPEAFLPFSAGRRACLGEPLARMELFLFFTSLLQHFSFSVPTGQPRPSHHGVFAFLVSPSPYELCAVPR
Chain of Nuclear receptor subfamily 1 group I member 2 (Homo sapiens) (O75469 whole entry, looked up): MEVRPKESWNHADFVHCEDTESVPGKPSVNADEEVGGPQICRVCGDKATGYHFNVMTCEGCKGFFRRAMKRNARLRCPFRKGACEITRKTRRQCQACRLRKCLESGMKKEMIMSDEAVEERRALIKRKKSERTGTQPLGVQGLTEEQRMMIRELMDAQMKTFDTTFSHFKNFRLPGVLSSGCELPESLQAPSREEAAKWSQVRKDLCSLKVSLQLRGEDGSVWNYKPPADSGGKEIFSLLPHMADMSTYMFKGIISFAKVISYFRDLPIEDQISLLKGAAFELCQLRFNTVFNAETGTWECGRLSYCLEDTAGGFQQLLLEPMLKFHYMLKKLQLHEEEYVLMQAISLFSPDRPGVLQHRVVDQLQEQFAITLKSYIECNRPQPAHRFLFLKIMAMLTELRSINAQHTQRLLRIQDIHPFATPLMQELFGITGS
Chain of Thyrotropin-releasing hormone receptor (Homo sapiens) (P34981 whole entry, looked up): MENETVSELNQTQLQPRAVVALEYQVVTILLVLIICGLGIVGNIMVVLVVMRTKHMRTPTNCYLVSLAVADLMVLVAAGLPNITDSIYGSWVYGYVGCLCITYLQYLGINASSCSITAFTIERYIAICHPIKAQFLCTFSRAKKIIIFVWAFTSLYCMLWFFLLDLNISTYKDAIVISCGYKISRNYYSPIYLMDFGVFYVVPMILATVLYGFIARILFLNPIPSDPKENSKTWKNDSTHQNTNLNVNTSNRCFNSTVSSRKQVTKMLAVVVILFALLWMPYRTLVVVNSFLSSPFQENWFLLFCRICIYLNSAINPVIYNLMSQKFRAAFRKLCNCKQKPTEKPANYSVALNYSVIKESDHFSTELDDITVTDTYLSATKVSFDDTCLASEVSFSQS
Chain of Cytochrome P450 2C19 (Homo sapiens) (P33261 whole entry, looked up): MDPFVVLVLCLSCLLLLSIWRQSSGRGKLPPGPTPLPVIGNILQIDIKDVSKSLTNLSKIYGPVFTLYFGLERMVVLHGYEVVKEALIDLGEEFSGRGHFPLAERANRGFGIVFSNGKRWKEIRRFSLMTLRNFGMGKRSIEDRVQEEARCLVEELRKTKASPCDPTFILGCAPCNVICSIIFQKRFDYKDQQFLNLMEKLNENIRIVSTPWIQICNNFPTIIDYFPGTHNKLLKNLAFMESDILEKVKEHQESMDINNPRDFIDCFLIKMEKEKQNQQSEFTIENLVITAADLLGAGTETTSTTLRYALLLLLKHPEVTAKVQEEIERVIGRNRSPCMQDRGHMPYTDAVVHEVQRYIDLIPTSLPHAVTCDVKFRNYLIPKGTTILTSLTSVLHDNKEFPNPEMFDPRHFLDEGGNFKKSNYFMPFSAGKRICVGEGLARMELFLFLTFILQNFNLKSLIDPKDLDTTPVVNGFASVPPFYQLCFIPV
Chain of Progesterone receptor (Homo sapiens) (P06401 whole entry, looked up): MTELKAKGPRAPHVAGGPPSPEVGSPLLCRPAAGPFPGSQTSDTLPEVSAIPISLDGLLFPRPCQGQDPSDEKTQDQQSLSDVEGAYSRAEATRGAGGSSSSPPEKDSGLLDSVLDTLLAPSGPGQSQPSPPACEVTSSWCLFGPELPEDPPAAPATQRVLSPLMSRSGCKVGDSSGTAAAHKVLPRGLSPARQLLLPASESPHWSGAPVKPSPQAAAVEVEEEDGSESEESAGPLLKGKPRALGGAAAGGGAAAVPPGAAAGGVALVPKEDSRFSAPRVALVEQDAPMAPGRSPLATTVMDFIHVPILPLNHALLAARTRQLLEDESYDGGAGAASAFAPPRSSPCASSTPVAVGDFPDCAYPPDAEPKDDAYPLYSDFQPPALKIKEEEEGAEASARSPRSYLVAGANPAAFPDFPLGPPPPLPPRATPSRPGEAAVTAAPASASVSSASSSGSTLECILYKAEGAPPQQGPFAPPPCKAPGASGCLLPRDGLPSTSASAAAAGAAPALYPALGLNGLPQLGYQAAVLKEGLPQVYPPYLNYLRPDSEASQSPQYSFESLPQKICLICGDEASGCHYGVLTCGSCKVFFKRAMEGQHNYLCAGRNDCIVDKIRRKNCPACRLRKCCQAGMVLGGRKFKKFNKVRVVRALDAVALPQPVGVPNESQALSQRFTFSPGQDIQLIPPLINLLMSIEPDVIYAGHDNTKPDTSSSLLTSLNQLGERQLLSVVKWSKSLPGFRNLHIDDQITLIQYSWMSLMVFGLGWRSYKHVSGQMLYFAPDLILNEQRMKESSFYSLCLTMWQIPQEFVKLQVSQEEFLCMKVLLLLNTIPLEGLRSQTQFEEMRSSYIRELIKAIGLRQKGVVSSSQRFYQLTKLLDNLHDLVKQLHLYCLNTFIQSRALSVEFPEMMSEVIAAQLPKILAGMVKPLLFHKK
Chain of Nuclear receptor subfamily 1 group I member 2 (Rattus norvegicus) (Q9R1A7 whole entry, looked up): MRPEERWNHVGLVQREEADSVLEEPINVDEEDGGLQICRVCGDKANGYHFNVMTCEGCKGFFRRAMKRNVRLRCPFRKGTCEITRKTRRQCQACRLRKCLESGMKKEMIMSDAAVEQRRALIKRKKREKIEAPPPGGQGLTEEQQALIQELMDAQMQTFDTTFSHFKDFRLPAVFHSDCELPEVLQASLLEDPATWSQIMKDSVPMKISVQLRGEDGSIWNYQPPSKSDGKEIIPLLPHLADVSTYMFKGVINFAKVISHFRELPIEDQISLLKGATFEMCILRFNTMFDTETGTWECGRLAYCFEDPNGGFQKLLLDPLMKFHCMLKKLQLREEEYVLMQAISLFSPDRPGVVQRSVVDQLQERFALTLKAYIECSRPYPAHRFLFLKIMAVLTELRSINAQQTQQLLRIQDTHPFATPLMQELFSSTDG

SMILES | Potency [1] | Potency [2] | Potency [3] | Potency [4] | Potency [5] | Potency [6] | Potency [7] | outcome [8] | Potency [9] | Potency [10] | Potency [11] | Potency [12] | Potency [13] | Potency [14] | Potency [15] | Potency [16] | Potency [17] | max activation [18] | Potency [19] | Potency [20]
CC(COc1ccccc1)N(CCCl)Cc1ccccc1 (stereo not drawn) | inactive | inactive | 30.6 µM (active) and 26.6 µM (active) | inactive | inactive | inactive | inactive | inactive | inactive | inactive | inactive | inactive | 570 nM (active) and 448 nM (active) and 692 nM (active) |  |  |  |  |  |  | 
CCc1cc(C(C)(C)C)c(O)c(C(C)(C)C)c1 | inactive | inactive | inactive | inactive | inactive | inactive | inactive | inactive | inactive | inactive | inactive | inactive | inactive | inactive | inactive | inactive | inactive and 34.4 µM (active) |  |  | 
Cc1ccnc2c1NC(=O)c1cccnc1N2C1CC1 | inactive | inactive | inactive | inactive | inactive | inactive | inactive | inactive | inactive | inactive | inactive | inactive | 7.4 µM (active) and inactive | inactive | inactive |  | inactive | -1.62% (inactive) | inactive | inactive
CC(C)(C)NCC(O)COc1ccccc1OCC1CCCO1 (stereo not drawn) | inactive | inactive | inactive | inactive | inactive | inactive | inactive |  | inactive | inactive | inactive | inactive | 2.75 µM (active) | inactive | inactive | inactive | inactive |  |  | 
COC(=O)/C=C/c1ccccc1 | inactive | inactive | inactive | inactive | inactive | inactive | inactive |  | inactive | inactive | inactive | inactive | 35.6 µM (active) and inactive | inactive | inactive | inactive | inactive |  |  | 
Nc1ccc(O)cc1 | 31.8 µM (active) and inactive | inactive | inactive | inactive | inactive | inactive | inactive |  | 56.6 µM (active) and inactive | inactive | 56.6 µM (active) | 56.6 µM (active) and inactive | 37 µM (active) | inactive | inactive | inactive | inactive |  |  | 
CC(=O)OCCOCCOCCOC(C)=O | inactive | inactive | inactive | inactive | inactive | inactive | inactive |  | inactive | inactive | inactive | inactive | inactive | inactive | inactive |  | inactive |  |  | 78.7 µM (active) and inactive
